Test [1] is described as follows: Nuclear factor erythroid 2-related factor 2/antioxidant responsive element (Nrf2/ARE) small molecule agonists: qHTS cell viability counter screen in human keratinocytes (AID 1919968; active = well fitted curve in the direction sought with a large enough effect in the repeat runs; an effect the other way counts as inactive or inconclusive; note: nearly all actives have a fitted effect of over 55% in size; note: potency is the fitted concentration of half-maximal effect). The essentials: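 Parallel cytotoxicity read: KeratinoSens HaCaT cells, compound treatment 23 h, viability by CellTiter-Fluor fluorescence 1 h post-reagent.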
The nature of test [2]: Nuclear factor erythroid 2-related factor 2/antioxidant responsive element (Nrf2/ARE) small molecule agonists: luciferase reporter gene qHTS assay in human keratinocytes (AID 1919969). Note: nearly all actives have a fitted effect of over 35% in size. Note: potency is the fitted concentration of half-maximal effect.
For test [3], the target named is Gonadotropin-releasing hormone receptor (Homo sapiens) (UniProt P30968). Description: Human gonadotropin-releasing hormone receptor (GnRHR) small molecule agonists, calcium flux assay in GnRHR-HEK293 cells (AID 1920063). Note: nearly all actives have a fitted effect of over 35% in size. Summed up:
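Calcium flux, agonist mode, human GnRHR stably integrated in HEK293; dye 1 h at 37 C before compound; Ex/Em=480/540 kinetic read, 3 min; 15 concentrations, triplicate.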

For test [4], the target named is KiSS-1 receptor (Homo sapiens) (UniProt Q969F8). Description: Human kisspeptin (KISS1R) small molecule agonists, calcium flux assay in KISS1R-HEK293 cells (AID 1920064; active = well fitted curve in the direction sought with a large enough effect in the repeat runs; an effect the other way counts as inactive or inconclusive). The essentials:
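Triplicate 15-concentration series were applied to dye-loaded human KISS1R HEK293 cells, and agonist-evoked calcium fluorescence was captured for 3 min.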

The nature of test [5]: G protein-coupled receptor (GPCR) small molecule agonists, calcium flux assay: HEK293 wild type cell line counter screen (AID 1920065). The essentials: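 Non-specific calcium responders were flagged by adding DMSO-dissolved compounds to dye-loaded cells and reading 480/540 nm fluorescence each second for 3 min; ATP served as positive control.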
The nature of test [6]: p53 small molecule agonists, cell-based qHTS assay with human liver microsomes: qHTS cell viability counter screen (AID 1963579). Note: nearly all actives have a fitted effect of over 45% in size. Summed up: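 Cytotoxicity counter screen: p53RE-bla, 4,000 cells/well; 5 h settle, 37 C/5% CO2; cpd + HLM 0.5 mg/mL + NADPH 0.5 mg/mL (final); 16 h, 37 C; CellTiter-Glo, 30 min RT, luminescence.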
Test [7] is described as follows: p53 small molecule agonists, cell-based qHTS assay with rat liver microsomes: qHTS cell viability counter screen (AID 1963580). Note: nearly all actives have a fitted effect of over 45% in size. Summed up: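 Luminescent ATP readout (CellTiter-Glo, 30 min at room temperature) reports viability of p53RE-bla HCT-116 cells after 16 h at 37 C with test compounds under metabolic activation by rat liver microsomes and NADPH at 0.5 mg/mL final each.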

A short description of test [8]: p53 small molecule agonists, cell-based qHTS assay: qHTS cell viability counter screen (AID 1963581). Note: nearly all actives have a fitted effect of over 45% in size. Summed up:
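Multiplexed with the reporter read, a CellTiter-Glo step (30 min, room temperature) gauges ATP-based viability of HCT-116 p53RE-bla cells after 16 h compound incubation at 37 C.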

Test [9] deals with 5-hydroxytryptamine receptor 2A (Homo sapiens) (UniProt P28223). Description: 5-hydroxytryptamine receptor 2A (HTR2A) small molecule antagonists, cell-based qHTS assay (AID 1963586). Note: nearly all actives have a fitted effect of over 45% in size. The essentials:
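CHO cells stably expressing human HTR2A were plated for 18 h at 37 C, then loaded with calcium dye for 1 h. Compounds were preincubated 5 min at room temperature before DOI (4 nM solution) was added. Kinetic fluorescence was read for 3 min.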

The target is the same in test [10]. Description: 5-hydroxytryptamine receptor 2A (HTR2A) small molecule agonists, cell-based qHTS assay (AID 1963587). Note: nearly all actives have a fitted effect of over 30% in size. Summed up: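 HTR2A-CHO cells, plated 18 h at 37 C/5% CO2, dye-loaded 1 h at 37 C; compounds in DMSO added by pin tool (agonist mode). Intracellular calcium flux read as kinetic fluorescence on FDSS over 2 min at 1 s intervals.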
Test [11] concerns the target Muscarinic acetylcholine receptor M1 (Homo sapiens) (UniProt P11229). Description: Cholinergic receptor muscarinic 1 (CHRM1) small molecule agonists, cell-based qHTS assay (AID 1963589). Note: nearly all actives have a fitted effect of over 35% in size. The essentials: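 qHTS, 15-point titration, 3 independent runs: compounds pin-transferred onto dye-loaded CHRM1-CHO cells (human M1), calcium fluorescence followed every second to detect agonism.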

Test [12] can be described thus: cAMP Responsive Elements (CRE) small molecule antagonists, cell-based qHTS assay (AID 1963591; active = well fitted inhibition curve with a large enough effect in the signal ratio in the repeat runs, not every such curve was filed as active; the % refers to the signal ratio). Summed up: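 Fluorescence intensity from cleaved LiveBLAzer B/G substrate (2 h, room temperature) quantified CRE-bla activity in HEK 293T cells exposed 3 h to compound with 0.25 uM final NKH477.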
In test [13] the target is Beta-2 adrenergic receptor (Homo sapiens) (UniProt P07550). Briefly: Adrenergic beta2 receptor (ADRB2) small molecule antagonists, cell-based qHTS assay (AID 1963592). Note: series mostly up to about 92 µM; nearly all actives have a fitted effect of over 50% in size. The essentials:
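Assay format: CHO-ADRB2 cells, 18-20hr seeding at 37C/5% CO2, then compound plus 1nM isoproterenol agonist mix for 0.5hr RT. Homogeneous time-resolved fluorescence cAMP detection after 1hr, expressed as 665/615 nm ratio.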

Test [14] has the same target. Briefly: Adrenergic beta2 receptor (ADRB2) small molecule agonists, cell-based qHTS assay (AID 1963593).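 Note: CHO cells stably overexpressing human ADRB2.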 The essentials:
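CHO cells stably over-expressing ADRB2 were plated overnight at 37C, then dosed with compounds plus a stimulation mix containing 100uM IBMX and 25uM Ro-20-1724 for 0.5hr at room temperature. cAMP was measured by HTRF competition, 1hr.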

The target in test [15] is D(2) dopamine receptor (Homo sapiens) (UniProt P14416). Briefly: Dopamine D2 receptor (DRD2) small molecule antagonists, cell-based qHTS assay (AID 1963595; active = well fitted inhibition curve with a large enough effect in the signal ratio in the repeat runs, with a control signal flat; the % refers to the signal ratio). The essentials: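 Antagonism was scored as restored cAMP in HEK293-DRD2 cells. These cells were stimulated with 200 nM NKH477 and 12 nM quinpirole for 30 min at room temperature, in the presence of 0.1 mM Ro20-1724.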

Test [16] deals with Muscarinic acetylcholine receptor M1 (Homo sapiens) (UniProt P11229). Briefly: Cholinergic receptor muscarinic 1 (CHRM1) small molecule antagonists, cell-based qHTS assay (AID 1963588). Note: nearly all actives have a fitted effect of over 40% in size. Summed up:
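Compounds were tested at 15 concentrations in three independent runs. Dye-loaded CHRM1-CHO cells were exposed 5 min at room temperature before stimulation by acetylcholine added at 50nM. Intracellular calcium was read kinetically on FDSS for 3 min.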

A short description of test [17]: cAMP Responsive Elements (CRE) small molecule agonists, cell-based qHTS assay (AID 1963590). Summed up:
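Quantitative HTS for CRE agonists: HEK 293T CRE-bla cells, overnight plating, 3 h compound incubation at 37 C/5% CO2, then 2 h room-temperature LiveBLAzer B/G FRET substrate loading.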

Test [18] has as its target D(2) dopamine receptor (Homo sapiens) (UniProt P14416). Briefly: Dopamine D2 receptor (DRD2) small molecule agonists, cell-based qHTS assay (AID 1963594). Note: nearly all actives have a fitted effect of over 35% in size. Summed up: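 HEK293 cells stably expressing DRD2 were cultured 24 h at 37 C, then given Ro20-1724 (0.1 mM final) and compounds for 10 min at room temperature. NKH477 (200nM) was then added for 30 min. cAMP was read by HTRF.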

“And” between values parts separate entries of the source, which are not always exact repeats. Equal values may be shown once. Results filed as inconclusive are left out. Some compounds were tested as several samples or in several runs, with calls that do not always agree. The source made the active and inactive calls. Unless noted, calls come from the whole dose curve.
% is set by controls: 0 for no effect and ±100 for the full control effect.

5-hydroxytryptamine receptor 2A (Homo sapiens), sequence (P28223 whole entry, looked up): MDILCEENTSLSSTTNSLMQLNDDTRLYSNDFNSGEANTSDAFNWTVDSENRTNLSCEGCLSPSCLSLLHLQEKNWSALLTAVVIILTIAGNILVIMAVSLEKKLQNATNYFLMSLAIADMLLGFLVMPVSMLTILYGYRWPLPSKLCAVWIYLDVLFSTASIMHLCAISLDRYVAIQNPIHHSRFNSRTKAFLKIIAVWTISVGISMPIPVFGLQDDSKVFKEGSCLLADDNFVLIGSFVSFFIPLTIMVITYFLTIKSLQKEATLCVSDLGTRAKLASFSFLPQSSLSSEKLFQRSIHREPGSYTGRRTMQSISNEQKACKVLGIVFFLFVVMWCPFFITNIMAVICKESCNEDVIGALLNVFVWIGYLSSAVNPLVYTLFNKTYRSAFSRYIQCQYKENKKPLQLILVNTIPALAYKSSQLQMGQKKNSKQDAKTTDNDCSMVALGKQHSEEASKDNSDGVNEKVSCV
Beta-2 adrenergic receptor (Homo sapiens), sequence (P07550 whole entry, looked up): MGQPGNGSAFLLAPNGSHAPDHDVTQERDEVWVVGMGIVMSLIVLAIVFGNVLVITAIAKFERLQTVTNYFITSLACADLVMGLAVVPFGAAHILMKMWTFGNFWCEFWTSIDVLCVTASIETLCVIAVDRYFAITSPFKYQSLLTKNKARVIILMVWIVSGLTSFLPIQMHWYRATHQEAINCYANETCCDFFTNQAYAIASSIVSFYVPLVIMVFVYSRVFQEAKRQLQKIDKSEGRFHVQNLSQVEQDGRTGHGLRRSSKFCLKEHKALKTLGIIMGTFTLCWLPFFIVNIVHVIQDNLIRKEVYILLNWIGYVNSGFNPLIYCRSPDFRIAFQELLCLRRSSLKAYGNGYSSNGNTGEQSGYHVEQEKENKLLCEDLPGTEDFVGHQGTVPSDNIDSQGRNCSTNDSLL
Gonadotropin-releasing hormone receptor (Homo sapiens), sequence (P30968 whole entry, looked up): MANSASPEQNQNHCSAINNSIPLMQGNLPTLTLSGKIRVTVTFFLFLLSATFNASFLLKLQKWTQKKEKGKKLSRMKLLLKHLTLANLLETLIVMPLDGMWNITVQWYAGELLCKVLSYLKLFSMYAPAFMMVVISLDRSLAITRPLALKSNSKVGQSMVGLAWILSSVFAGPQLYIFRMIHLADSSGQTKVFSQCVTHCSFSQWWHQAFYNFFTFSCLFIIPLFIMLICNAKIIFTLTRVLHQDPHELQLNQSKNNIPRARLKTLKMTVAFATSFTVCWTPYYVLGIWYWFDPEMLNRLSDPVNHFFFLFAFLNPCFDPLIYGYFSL
Muscarinic acetylcholine receptor M1 (Homo sapiens), sequence (P11229 whole entry, looked up): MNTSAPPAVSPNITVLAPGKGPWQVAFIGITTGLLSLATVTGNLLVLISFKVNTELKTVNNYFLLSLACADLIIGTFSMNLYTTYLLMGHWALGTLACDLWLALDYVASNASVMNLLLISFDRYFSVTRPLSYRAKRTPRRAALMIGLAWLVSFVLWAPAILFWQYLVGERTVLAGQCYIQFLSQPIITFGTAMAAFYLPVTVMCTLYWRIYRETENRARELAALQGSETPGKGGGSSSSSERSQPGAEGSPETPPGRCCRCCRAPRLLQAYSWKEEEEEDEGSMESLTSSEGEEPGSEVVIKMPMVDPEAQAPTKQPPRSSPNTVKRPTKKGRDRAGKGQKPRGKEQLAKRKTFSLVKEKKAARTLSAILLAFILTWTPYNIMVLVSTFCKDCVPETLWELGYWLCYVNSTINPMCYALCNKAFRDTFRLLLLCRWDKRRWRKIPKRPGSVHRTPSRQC
KiSS-1 receptor (Homo sapiens), sequence (Q969F8 whole entry, looked up): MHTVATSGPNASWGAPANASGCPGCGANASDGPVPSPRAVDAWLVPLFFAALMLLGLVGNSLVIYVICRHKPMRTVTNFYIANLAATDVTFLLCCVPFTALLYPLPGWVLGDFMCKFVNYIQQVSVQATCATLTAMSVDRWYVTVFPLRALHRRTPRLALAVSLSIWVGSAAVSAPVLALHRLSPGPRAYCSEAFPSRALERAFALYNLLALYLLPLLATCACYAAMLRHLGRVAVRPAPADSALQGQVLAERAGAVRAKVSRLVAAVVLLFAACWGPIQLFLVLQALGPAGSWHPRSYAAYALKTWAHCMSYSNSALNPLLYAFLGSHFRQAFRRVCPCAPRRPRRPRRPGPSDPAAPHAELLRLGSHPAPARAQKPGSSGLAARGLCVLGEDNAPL
D(2) dopamine receptor (Homo sapiens), sequence (P14416 whole entry, looked up): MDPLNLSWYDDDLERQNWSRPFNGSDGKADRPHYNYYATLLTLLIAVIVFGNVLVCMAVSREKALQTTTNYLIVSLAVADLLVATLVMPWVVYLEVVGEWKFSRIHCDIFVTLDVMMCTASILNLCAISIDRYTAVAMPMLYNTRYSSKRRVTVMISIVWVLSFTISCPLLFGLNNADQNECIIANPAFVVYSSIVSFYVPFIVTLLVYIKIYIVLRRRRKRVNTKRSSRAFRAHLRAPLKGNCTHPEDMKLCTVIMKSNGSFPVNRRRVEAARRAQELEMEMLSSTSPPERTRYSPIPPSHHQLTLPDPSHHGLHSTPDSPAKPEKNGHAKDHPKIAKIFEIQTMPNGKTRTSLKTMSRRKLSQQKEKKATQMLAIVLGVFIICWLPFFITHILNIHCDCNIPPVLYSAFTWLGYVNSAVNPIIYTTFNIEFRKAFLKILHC

Regarding `O=C(O)c1cc2ccccc2cc1O`, the Potency entry in [1], in [2], in test [3], in [4], in test [5] and in test [6] was “inactive” throughout. Further, the Potency entry in [7], in test [8], in [9], in [10], in test [11] and in test [12] was “inactive” each time. Further, the Potency entry in [13], in test [14] and in [15] was “inactive” each time.

Take `NCCNCCNCCNCCN`: the Potency entry in test [1], in [2], in test [3], in [4], in test [5] and in test [6] was “inactive” in each case. The Potency entry in test [7], in test [9], in [16], in test [11], in test [17] and in [15] was “inactive” throughout. For the same compound, in test [12], the activity change, negative = inhibition was -9.22% [at 8.39 µM] (inactive).

On to `O=C1Nc2ccccc2C1(c1ccc(O)cc1)c1ccc(O)cc1`, for which the Potency entry in test [1], in [3], in test [4], in [5], in test [6] and in test [7] was “inactive” each time. Besides, the Potency result in test [9], in test [10], in test [16], in [11], in test [17] and in [12] was “inactive” in each case. The Potency entry in test [13], in test [18] and in [15] was “inactive” throughout. For the same compound, in test [2], the Potency is 386 nM (active) and 841 nM (active).

As for `Nc1ccc(O)cc1`, the Potency in [1] was 71.2 µM (active) and inactive; in test [2], 28.4 µM (active). The Potency entry in test [3], in test [4], in [5], in [6], in [7] and in test [8] was “inactive” throughout. For the same compound, the Potency result in [10], in [16], in [11], in [12], in test [13] and in test [14] was “inactive” throughout. Moreover, the Potency entry in test [18] and in [15] was “inactive” throughout.

As for `OCC(CO)(CO)CO`, the Potency result in test [1], in test [2], in test [3], in test [4], in test [5] and in test [6] was “inactive” each time. The Potency entry in test [7], in test [8], in test [9], in test [16], in [11] and in test [17] was “inactive” in each case. The Potency entry in test [12], in test [13], in test [18] and in test [15] was “inactive” each time.

Regarding `C=C(C)[C@H]1CC=C(C)C(=O)C1`, the Potency result in test [1], in [2], in [3], in test [4], in test [5] and in test [6] was “inactive” throughout. In addition, the Potency entry in test [8], in test [9], in test [10], in [16], in test [11] and in test [17] was “inactive” in each case. Besides, the Potency entry in test [12], in [13], in [18] and in [15] was “inactive” in each case.

As for `C=C[C@H]1CN2CC[C@H]1C[C@H]2[C@H](O)c1ccnc2ccc(OC)cc12`, the Potency result in [1], in [2], in test [3], in test [4], in [5] and in test [6] was “inactive” in each case. For the same compound, the Potency result in [7], in test [8], in test [9], in test [16], in test [11] and in test [17] was “inactive” throughout. Also, the Potency entry in test [12], in [13], in [18] and in [15] was “inactive” throughout.

Values taken from PubChem BioAssay (Tox21).
